Laboratory results published in PubChem BioAssay (EPA / NIEHS).
Values joined by “and” are separate entries in the source; they are usually repeats but may differ in a detail not shown here. Equal entries are not always repeated. More than one record can exist for a structure, and the calls need not agree. Active and inactive are the calls of the source. Rule for the calls: active = hit-call score of the fitted dose curve at least 0.9, where 1 is the maximum; inactive = score below 0.9.

Tests used:
[1] = read-out: Intercellular Adhesion Molecule 1 (ICAM1), ICAM1 (gene 3383); experiment: BSK_BF4T_ICAM1: BioMAP Diversity Plus: BF4T Assay for Intercellular Adhesion Molecule 1 (ICAM1) Biomarker Activity (AID 2284260); settings: primary human bronchial epithelial cells with fibroblasts
In short: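 ICAM-1 levels measured by ELISA after 24 h chemical treatment of bronchial epithelial cell/dermal fibroblast co-cultures, read against DMSO baseline. Overt cytotoxicity checked in parallel cultures by sulforhodamine B staining.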

[2] = read-out: Interleukin-8 (IL8), CXCL8 (gene 3576); experiment: BSK_MyoF_IL8: BioMAP Diversity Plus: MyoF Assay for Interleukin-8 (IL8) Biomarker Activity (AID 2284261); settings: primary human lung fibroblasts
In short: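 In this multiplexed primary-cell system, fibroblasts from human lung are treated with chemicals, and IL-8 is detected by ELISA at 24 h, with DMSO serving as the negative reference.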

CD90, THY1 (gene 7070) = experiment: BSK_BF4T_CD90: BioMAP Diversity Plus: BF4T Assay for CD90 Biomarker Activity (AID 2284262); settings: primary human bronchial epithelial cells with fibroblasts
In short: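 CD90 levels by ELISA after 24 h treatment of human bronchial epithelial cell/dermal fibroblast cultures, analysed versus DMSO. Overt cytotoxicity checked in parallel cultures by sulforhodamine B staining.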

[3] = read-out: Interleukin-1 alpha (IL1a), IL1A (gene 3552); experiment: BSK_BF4T_IL1a: BioMAP Diversity Plus: BF4T Assay for Interleukin-1 alpha (IL1a) Biomarker Activity (AID 2284264); settings: primary human bronchial epithelial cells with fibroblasts
In short: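 ELISA read-out of IL-1α from bronchial epithelial cell/dermal fibroblast co-cultures 24 h after compound addition. Increases scored against DMSO negative control. Cytotoxicity monitored by sulforhodamine B staining of parallel cultures.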

Decorin, DCN (gene 1634) = experiment: BSK_MyoF_Decorin: BioMAP Diversity Plus: MyoF Assay for Decorin Biomarker Activity (AID 2284265); settings: primary human lung fibroblasts
In short: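 Lung fibroblast cultures, 24 h chemical exposure. Decorin by ELISA, positive fitting direction, DMSO baseline.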

KRT18 (gene 3875) = experiment: BSK_BF4T_Keratin818: BioMAP Diversity Plus: BF4T Assay for Keratin 818 Biomarker Activity (AID 2284266); settings: primary human bronchial epithelial cells with fibroblasts
In short: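 Keratin 8/18 levels quantified by ELISA after 24 h chemical treatment of bronchial epithelial cell/dermal fibroblast co-cultures, fitted in positive direction relative to DMSO. Parallel SRB staining tracks overt cytotoxicity.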

[4] = BSK_MyoF_SRB: Viability Assessment in the BioMAP Diversity Plus: MyoF Assay (AID 2284267); settings: primary human lung fibroblasts;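 note: total protein by SRB absorbance in parallel cultures as cytotoxicity measure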
In short: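 Cytotoxicity read-out: after 10% TCA fixation, parallel human lung fibroblast cultures were stained with 0.1% SRB at 24 h post-dosing and read at 560 nm; DMSO served as baseline.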

[5] = read-out: Matrix Metallopeptidase 1 (MMP1), MMP1 (gene 4312); experiment: BSK_MyoF_MMP1: BioMAP Diversity Plus: MyoF Assay for Matrix Metallopeptidase 1 (MMP1) Biomarker Activity (AID 2284268); settings: primary human lung fibroblasts
In short: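 MMP1 measured by ELISA 24 h after dosing primary human lung fibroblasts; cytotoxicity checked in parallel cultures by sulforhodamine B total-protein staining read at 560 nm.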

[6] = read-out: TIMP metallopeptidase inhibitor 1 (TIMP1), TIMP1 (gene 7076); experiment: BSK_MyoF_TIMP1: BioMAP Diversity Plus: MyoF Assay for TIMP metallopeptidase inhibitor 1 (TIMP1) Biomarker Activity (AID 2284269); settings: primary human lung fibroblasts
In short: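 ELISA quantified TIMP-1 levels after 24 h dosing of primary human lung fibroblasts, with DMSO as baseline. Parallel SRB total protein staining (0.1% SRB after TCA fixation, 560 nm) flagged overt cytotoxicity.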

[7] = read-out: Interleukin-8 (IL8), CXCL8 (gene 3576); experiment: BSK_BF4T_IL8: BioMAP Diversity Plus: BF4T Assay for Interleukin-8 (IL8) Biomarker Activity (AID 2284263); settings: primary human bronchial epithelial cells with fibroblasts
In short: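 Human bronchial epithelial cells with dermal fibroblasts co-culture; IL-8 measured by ELISA 24 hours after dosing, fitted vs DMSO. Cytotoxicity tracked in parallel cultures by SRB total-protein staining.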

Measured: AC50

C=CC(=O)OCC(F)(F)C(F)(F)C(F)(F)COC(=O)C=C
inactive: CD90, THY1 (gene 7070) | [5]
active: [1] 7.12 µM and 9.76 µM | [2] 16.5 µM and 14.3 µM | CD90, THY1 (gene 7070) 8.59 µM | [3] 40.5 µM and 41.3 µM | Decorin, DCN (gene 1634) 12.2 µM and 9.13 µM | KRT18 (gene 3875) 45.3 µM and 51.1 µM | [4] 10.6 µM | [6] 16.9 µM and 13.9 µM

C=CC(=O)OCC(F)(F)C(F)(F)C(F)(F)C(F)(F)C(F)(F)C(F)(F)C(F)(F)C(F)F
active: Decorin, DCN (gene 1634) 10.3 µM | [5] 39.7 µM and 30 µM
inactive: [1] | [2] | CD90, THY1 (gene 7070) | [3] | Decorin, DCN (gene 1634) | KRT18 (gene 3875) | [4] | [6]

O=C(O)C(F)(F)C(F)(F)C(F)(F)OC(F)(C(F)(F)F)C(F)(F)F
inactive: all assays above

CN(C(=O)C(F)(F)C(F)(F)C(F)(F)F)[Si](C)(C)C
not listed: [7]
inactive: all other assays above

O=S(=O)(Cl)C(F)(F)C(F)(F)C(F)(F)C(F)(F)C(F)(F)C(F)(F)C(F)(F)C(F)(F)F
active: [3] 46.3 µM | Decorin, DCN (gene 1634) 22.3 µM | KRT18 (gene 3875) 48.5 µM
inactive: [1] | [2] | CD90, THY1 (gene 7070) | [3] | Decorin, DCN (gene 1634) | KRT18 (gene 3875) | [4] | [5] | [6]

C=CC(=O)OCCC(F)(F)C(F)(F)C(F)(F)C(F)(F)F
inactive: all assays above

O=C(Cl)C(F)(F)C(F)(F)C(F)(F)C(F)(F)C(F)(F)C(F)(F)F
not listed: [7]
inactive: all other assays above

C=C(C)C(=O)OCC(F)(F)C(F)(F)C(F)(F)C(F)F
not listed: [7]
inactive: all other assays above

CCN(CCO)S(=O)(=O)C(F)(F)C(F)(F)C(F)(F)C(F)(F)C(F)(F)C(F)(F)C(F)(F)C(F)(F)F
inactive: [1] | [2] | CD90, THY1 (gene 7070) | [7] | [3] | Decorin, DCN (gene 1634) | KRT18 (gene 3875) | [6]
active: Decorin, DCN (gene 1634) 19.4 µM | [4] 19.4 µM and 23.3 µM | [5] 7.69 µM and 8.4 µM | [6] 30 µM

OCC(O)CC(F)(F)C(F)(F)C(F)(F)C(F)(F)F (configuration not stated)
not listed: [7]
inactive: all other assays above

OCCCCC(F)(F)C(F)(F)C(F)(F)C(F)(F)F
not listed: [7]
inactive: all other assays above

OCC(F)(F)C(F)(F)C(F)(F)C(F)(F)C(F)(F)C(F)(F)C(F)(F)C(F)(F)CO
active: [1] 16.4 µM and 12.2 µM | [4] 47.2 µM | [5] 49.5 µM
inactive: [2] | CD90, THY1 (gene 7070) | [3] | Decorin, DCN (gene 1634) | KRT18 (gene 3875) | [4] | [5] | [6]

O=C(O)CCC(F)(F)C(F)(F)C(F)(F)C(F)(F)C(F)(F)C(F)(F)C(F)(F)F
inactive: all assays above

C[Si](Cl)(Cl)CCC(F)(F)C(F)(F)C(F)(F)C(F)(F)C(F)(F)C(F)(F)F
not listed: [7]
inactive: all other assays above

OCC(O)CC(F)(F)C(F)(F)C(F)(F)C(F)(F)C(F)(F)C(F)(F)C(F)(F)C(F)(F)F (configuration not stated)
not listed: [7]
inactive: all other assays above

OCC(F)(F)C(F)(F)C(F)(F)C(F)(F)C(F)(F)C(F)(F)CO
not listed: [7]
inactive: all other assays above

NC(O)(C(F)(F)F)C(F)(F)F
not listed: [7]
inactive: all other assays above

FC(F)(F)C(F)(F)C(F)(F)CC1CO1 (configuration not stated)
inactive: all assays above

CO[Si](C)(CCC(F)(F)C(F)(F)C(F)(F)C(F)(F)C(F)(F)C(F)(F)F)OC
not listed: [7]
inactive: all other assays above

O=C(Cl)C(F)(F)C(F)(F)C(F)(F)C(F)(F)C(F)(F)C(F)(F)C(F)(F)F
not listed: [7]
inactive: all other assays above

OCCCC(F)(F)C(F)(F)C(F)(F)C(F)(F)C(F)(F)C(F)(F)C(F)(F)C(F)(F)F
inactive: [5]
active: [1] 23.2 µM and 34.2 µM | [2] 11.9 µM and 9.9 µM | CD90, THY1 (gene 7070) 20.6 µM and 19.2 µM | [7] 47.9 µM and 24.3 µM | [3] 46.4 µM and 45.7 µM | Decorin, DCN (gene 1634) 16.4 µM and 14.4 µM | KRT18 (gene 3875) 47.1 µM and 33.9 µM | [4] 12.9 µM and 12.4 µM | [5] 16.3 µM | [6] 14.5 µM and 13.7 µM

O=S(=O)(O)CCC(F)(F)C(F)(F)C(F)(F)C(F)(F)F
inactive: all assays above

CNS(=O)(=O)C(F)(F)C(F)(F)C(F)(F)C(F)(F)C(F)(F)C(F)(F)C(F)(F)C(F)(F)F
inactive: [1] | [2] | CD90, THY1 (gene 7070) | [3] | Decorin, DCN (gene 1634) | KRT18 (gene 3875) | [4] | [5] | [6]
active: [2] 9.75 µM

O=C(O)C(F)(F)C(F)(F)C(F)(F)OC(F)(F)F
not listed: [7]
inactive: all other assays above

NC(=O)C(F)(F)C(F)(F)C(F)(F)F
not listed: [7]
inactive: all other assays above

O=C(F)C1(F)C(F)(F)C(F)(F)C(F)(F)C(F)(F)C1(F)F
not listed: [7]
inactive: all other assays above

FC(F)(F)C(F)(F)C(F)(F)C(F)(F)C(F)(F)C(F)(F)CC[Si](Cl)(Cl)Cl
inactive: all assays above
